Reference: article PMC4336329 (PLoS ONE, 2015)
Out of some 310,000 compounds screened, about 2,200 (0.71%) showed an effect of 50% or more. The effect is printed as a negative number. What follows is part of a selection rich in strong results, with near analogues and random picks from the rest.

Each molecule was assayed against human ether-à-go-go-related gene (hERG) potassium channel (human, UniProt Q12809) (assay: primary screen, population patch clamp on CHO cells stably expressing hERG; higher = less effect of the substance).
Chain of human ether-à-go-go-related gene (hERG) potassium channel (Q12809 whole entry, looked up): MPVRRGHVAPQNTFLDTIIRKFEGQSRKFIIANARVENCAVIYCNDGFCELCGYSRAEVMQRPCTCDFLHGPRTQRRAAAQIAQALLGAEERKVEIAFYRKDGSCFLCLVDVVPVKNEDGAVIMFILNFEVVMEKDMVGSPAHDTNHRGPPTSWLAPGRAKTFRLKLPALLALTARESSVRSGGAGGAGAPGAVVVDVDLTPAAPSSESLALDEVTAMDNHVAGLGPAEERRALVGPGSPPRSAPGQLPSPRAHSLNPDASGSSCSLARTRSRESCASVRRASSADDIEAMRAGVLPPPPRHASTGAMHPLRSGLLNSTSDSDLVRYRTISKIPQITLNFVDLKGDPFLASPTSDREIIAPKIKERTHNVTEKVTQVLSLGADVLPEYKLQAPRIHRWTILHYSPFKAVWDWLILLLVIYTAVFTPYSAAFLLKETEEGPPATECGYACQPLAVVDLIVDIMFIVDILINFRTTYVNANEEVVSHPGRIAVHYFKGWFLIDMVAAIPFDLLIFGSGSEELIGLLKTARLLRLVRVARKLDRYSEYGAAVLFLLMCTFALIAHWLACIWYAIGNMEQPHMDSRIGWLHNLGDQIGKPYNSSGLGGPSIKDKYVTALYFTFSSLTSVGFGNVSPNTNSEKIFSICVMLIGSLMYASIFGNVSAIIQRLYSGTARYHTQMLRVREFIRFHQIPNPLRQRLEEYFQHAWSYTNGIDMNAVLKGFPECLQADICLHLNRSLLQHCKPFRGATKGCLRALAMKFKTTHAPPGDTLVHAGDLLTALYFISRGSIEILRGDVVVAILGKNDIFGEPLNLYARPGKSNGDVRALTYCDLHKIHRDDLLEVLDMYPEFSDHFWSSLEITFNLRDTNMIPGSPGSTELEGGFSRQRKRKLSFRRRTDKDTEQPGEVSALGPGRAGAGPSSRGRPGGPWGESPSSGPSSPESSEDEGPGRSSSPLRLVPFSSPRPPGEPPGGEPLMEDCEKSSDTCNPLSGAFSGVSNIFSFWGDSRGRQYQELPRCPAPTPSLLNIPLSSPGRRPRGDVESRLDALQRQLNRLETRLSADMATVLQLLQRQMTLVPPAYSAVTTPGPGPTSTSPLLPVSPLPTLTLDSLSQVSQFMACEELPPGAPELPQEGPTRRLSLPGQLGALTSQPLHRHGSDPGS

| Structure (SMILES) | hERG current change (%, negative = inhibition) at 1uM |
| --- | --- |
| O=c1[nH]c(=O)c2nc3ccccc3nc2[nH]1 | 2.78% |
| CCN(CC)CCN1C(=O)Cn2c(C)c(C)c3cccc1c32.O=C(O)C(O)C(O)C(=O)O | -56.1% |
| CC1C(=O)NC(=O)C1c1ccccc1 (stereo not drawn) | 13.3% |
| CCOC(=O)c1sc(=S)n(-c2cc(OC)ccc2OC)c1N | 6.58% |
| CCn1ncc(NC(=O)Nc2cccc(C(F)(F)F)c2)c1C(N)=O | 5.39% |
| CCn1c(SCC(=O)Nc2ccc(C(C)=O)cc2)nc2nc3c(cc2c1=O)COC(C)(C)C3 | 14.1% |
| Cn1c2ccccc2c2nnc(SC3CCOC3=O)nc21 (stereo not drawn) | 3.35% |
| O=c1cc(CN2CCN(C/C=C/c3ccccc3)CC2)c2cc(O)c(-c3ccccc3)cc2o1 | 12.8% |
| CCN1CCN(c2ccc(NC(=O)c3ccc4c(c3)OCO4)cc2)CC1 | -16.7% |
| Cc1cc(/C([O-])=C(/C(=S)Nc2ccccc2)[n+]2ccccc2)c(C)n1-c1ccccc1 | 9.1% |
| O=C(c1ccc2c(c1)OCO2)C1CCCN(Cc2cn[nH]c2-c2cccc(F)c2)C1 (stereo not drawn) | -42.7% |
| COc1ccc(C(=O)C2CCCN(C(=O)CCc3ccccn3)C2)c(C)c1 (stereo not drawn) | 9.98% |
| Cc1cc(C)nc(-n2nc(C)cc2NC(=O)CN2CCc3ccccc3C2)n1 | -26.4% |
| COc1ccc(-c2nc(C#N)c(NCCc3ccccc3)o2)cc1OC | 10.5% |
| Br.CCCCn1c(=N)n(CC(=O)c2ccc(OC)cc2)c2ccccc21 | -62.2% |
| O=C1c2ccsc2SCCN1Cc1cccc(Cl)c1 | 8.86% |
| OCC1(CCc2ccccc2)CCN(Cc2cccn2-c2cccnc2)CC1 | -23.3% |
| COc1cn(-c2ccccc2)nc1C(=O)OCC(=O)Nc1ccc(C)c(C)c1 | 12.1% |
| COc1ccc(OCC(=O)Nc2cc(-c3nn4c(C)nnc4s3)ccc2C)cc1 | 3.66% |
| CN(C)S(=O)(=O)c1cc(NC(=O)CNCCN2CCOCC2)ccc1Cl.O=C(O)C(=O)O | 7.62% |
| CCc1ccccc1NC(=O)CCNS(=O)(=O)c1cc(Br)cnc1N | 0.979% |

| Structure (SMILES) | hERG current change (%, negative = inhibition) at 1uM |
| --- | --- |
| CC(NC(=O)Cc1ccccc1)c1cc2c(cc1Br)OCCCO2 (stereo not drawn) | 6.49% |
| CC1(C)Cc2c(cnn2-c2ccccc2)C(NC(=O)c2ccoc2)C1 (stereo not drawn) | -91.7% |
| COc1ccc(CN2CCN(c3ccccn3)CC2)c(OC)c1 | -52% |
| CCCC(=O)Nc1nc2c(C)c(Cl)ccc2s1 | 6.64% |
| CC1(C)C(=O)N(CCN2CCC(C(=O)c3ccc(F)cc3)CC2)c2ccccc21.Cl | -60.8% |
| COc1ccc(Nc2ncnc3ccccc23)c(OC)c1.Cl | -0.118% |
| COC(=O)c1cccc(OCC(O)Cn2ccnc2)c1 (stereo not drawn) | 0.869% |
| O=S(=O)(c1ccc(Br)s1)N1CCN(c2ccnc3cc(Cl)ccc23)CC1 | 6.07% |
| O=C(CN1CCN(C/C=C/c2ccccc2)CC1)NCc1ccc(Cl)cc1 | -72.5% |
| COc1ccc(-c2c[n+]3c4n2CCCCC4=C(c2ccc(Br)cc2)C3)cc1.[Br-] | -79.6% |
| COC(=O)C1=CNC=C(C(=O)OC)C1c1cccc(OC)c1 | 9.02% |
| COc1ccc(C2=[N+]([O-])C(C)(C)N(O)C2(C)C)cc1 | 10.1% |
| CCn1c(/C=C/Nc2ccccc2)[n+](CC)c2ccc(C(=O)OCC(F)(F)F)cc21.[I-] | -90.5% |
| CCCCc1ccc(NC(=O)C(=O)NCCN2CCN(Cc3ccc([N+](=O)[O-])cc3)CC2)cc1 | -6.8% |
| COc1ccc(CCNC(=O)C2CCN(C(=O)c3ccc(OC)c(OC)c3)CC2)cc1 | 13.3% |
| CC(=O)c1cccc(OCC(O)CNCCc2ccc(Cl)cc2)c1 (stereo not drawn) | 10.6% |
| CC(OC(=O)CC1CCCCC1)C(=O)Nc1cccc(C#N)c1 (stereo not drawn) | 6.92% |
| COc1cc(OC)c(OC)cc1CN1CCCC(C(=O)c2ccc3c(c2)OCO3)C1 (stereo not drawn) | -27.7% |
| CCCOc1ccc(N2CC(C(=O)Nc3ccccc3C(=O)NCc3ccco3)CC2=O)cc1 (stereo not drawn) | -29.5% |
| Cc1cc(C)n2c(Br)c(CSc3nc4ccccc4s3)nc2n1 | -19.3% |
| O=C(CN1CCN(Cc2ccccc2)CC1)N=Nc1c(O)[nH]c2ccccc12 | -37.6% |
